HTT cytoprotect = protects HTT-Q103 PC12 cells, measured by ATP; PC12 HTT-Q103 induced, cytoprotection, ATP luminescence, 40 h; Potency, µM (doses to about 56.4 µM), inactives show cytoprotection (ATP increase), usual class: activators; 0.14% of 230,000 active; note: % of control where 0% means no effect; nearly all actives have a fitted effect of over 45% in size
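Compounds added alongside 100 nM tebufenozide, which induces toxic Q103 huntingtin exon 1-GFP in stable PC12 cells; surviving cells quantified by luminescent ATP measurement. Medium: phenol red-free DMEM, 5% equine and 5% calf serum.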
Tau fluor counter = counter-screen for tau fibril formation inhibitors | tau K18 P301L Alexa594 fluorescence, heparin fibrillization | Potency, µM (series often up to 57.7 µM), for the others: top-dose activity change, negative = decrease | 0.93% of 280,000 active; note: % is set by controls: 0 for no effect and ±100 for the full control effect; nearly all actives have a fitted effect of over 55% in size
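Human K18 P301L tau (15 uM unlabeled plus 0.24 uM Alexa 594-labeled, final) in 100 mM sodium acetate pH 7 was mixed with compound and 20 uM heparin and incubated 6 hr at 37 C.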
Tau ThT inhib = blocks human tau fibril formation measured by thioflavin T. recombinant tau K18 P301L, heparin-induced fibrillization, ThT fluorescence. Potency, µM (highest dose often 57.4 µM), for the others: at the highest dose activity, negative = inhibition, usual class: inhibitors. 2.1% of 270,000 active. AID 1460; note: % is set by controls: 0 for no effect and ±100 for the full control effect; nearly all actives have a fitted effect of over 55% in size
Target sequence (P10636 561-689 P618L limits assumed): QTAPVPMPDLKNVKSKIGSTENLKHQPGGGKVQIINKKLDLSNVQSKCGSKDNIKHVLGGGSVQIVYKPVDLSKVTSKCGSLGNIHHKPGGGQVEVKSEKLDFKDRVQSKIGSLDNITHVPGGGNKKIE
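Fibril formation assay: tau K18 P301L at 15 uM with trace Alexa 594 label, heparin inducer 20 uM, pH 7 sodium acetate buffer, 37 C for 6 hr; endpoint ThT signal.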
Tau FP inhib = tau fibrillization inhibition (FP); P10636; K18 P301L tau heparin fibrillization, Alexa594 FP, 6 h; Potency, µM (highest dose often 57.7 µM), for the others: at the top dose activity, negative = inhibition, most hits filed as inhibitors; 0.39% of 280,000 active; AID 1468; note: % is set by controls: 0 for no effect and ±100 for the full control effect; nearly all actives have a fitted effect of over 55% in size
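Read-out: fluorescence polarization of Alexa 594-labeled tau (0.24 uM), 555 nm excitation, 632 nm emission. Mixtures held 15 uM unlabeled K18 P301L, compound and 20 uM heparin, pH 7 acetate buffer, incubated 6 hr at 37 C.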
HTT aggregate = mutant huntingtin aggregation inhibition | PC12 HttQ103-GFP aggregates, Acumen cytometry, 40 h | Potency, µM (titrated, usually from 46.1 µM), inactives show at the top dose activity change, negative = inhibition, hits mostly inhibitors | 1.1% of 220,000 active | AID 1688; note: % is set by controls: 0 for no effect and ±100 for the full control effect; nearly all actives have a fitted effect of over 60% in size
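Ecdysone-promoter PC12 model expressing HTT exon 1 Q103 fused to GFP, induced by tebufenozide at 100 nM final. Compounds titrated; aggregates sized 1–25 µm scored on a 488 nm laser cytometer.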
Numbers without * were called inactive; ? = inconclusive; . = no result given; ! = not confirmed by another sample; [ ] = dose if it differs, or a comment. Most compounds without a hit are left out; they make up all but 3.7% or so of the library. Calls come from the whole dose curve; as a rule, active = well fitted curve in the direction sought with a large enough effect; inconclusive = small, poorly fitted or top-dose-only effect, or another doubt; inactive = no such curve, though single readings can be large; an effect the other way counts as inactive or inconclusive. Potency is the fitted concentration of half-maximal effect.

SMILES | HTT cytoprotect | Tau fluor counter | Tau ThT inhib | Tau FP inhib | HTT aggregate
O=C(Nc1ccc(Cl)c(Cl)c1)OCc1cccnc1 | 10%[10 µM] | ? | 18% | 14µM* | ?
CC1=C(C(=O)Nc2ccccc2)C(c2ccccn2)n2nc(SCc3ccccc3Cl)nc2N1 (stereo not given) | . | -14% | 1% | -9% | .
CCCCCCC#Cc1cc(OC)c(OC)cc1C(N1CC(C)c2ccccc21)N1CC(C)c2ccccc21 (stereo not given) | -22%[10 µM] | -9%[11.6 µM] | -13%[11.5 µM] | 0%[11.6 µM] | .
Cc1nc2c(-c3ccccc3)c(C)[nH]n2c(=O)c1Cc1ccccc1 | -124% | -2% | -11% | -5% | ?
C/C(=N/Nc1nc(-c2ccccc2F)nc2ccccc12)c1ccccc1O | 1%[10 µM] | ? | 10µM* | 6% | -11%[9.22 µM]
CCOc1ccc(C2NC(=O)C(C#N)=C(S)N2c2ccc(OC)cc2)cc1OC (stereo not given) | -51%[10 µM] | -22% | ? | ? | ?
O=c1cc(O)c2sc(Nc3ccc(Cl)c(F)c3)nc2[nH]1 | 8%[10 µM] | ? | 16µM* | 13µM* | -25%[9.22 µM]
C/C(=N\Nc1ccc([N+](=O)[O-])cc1)c1ccc(N2CCOCC2)cc1 | 6%[10 µM] | ? | ? | ? | 8%[9.22 µM]
CCn1c(C(=O)NCc2ccccc2OC)cc2sccc21 | . | -12% | -1% | -2% | .
COc1ccc(C(=O)c2ccccc2)c(O)c1 | -34%[10 µM] | 1% | 8% | 6% | 11µM*!
CN(C)c1ccc(N=Cc2nc(-c3ccccc3)oc2O)cc1 | 3% | ? | 2.2µM* | -9% | 16%
COc1ccc(NCC(=O)Nc2ccc(Cl)cc2C)c(OC)c1 | -8%[0.074 µM] | ? | 32µM* | -14% | -19%
CCCOc1cc(C)nc(-c2ccccc2O)n1 | -30% | ? | 16µM* | -2% | ?
Cn1cnnc1Sc1ccc(/C=C/C(=O)c2ccc(O)cc2)cc1[N+](=O)[O-] | -27% | ? | 14µM* | 2% | ?
C=CCc1cccc(/C=C/c2cc(=O)c3ccccc3[nH]2)c1O | -88%[10 µM] | 2% | ? | -5% | 3.2µM*
O=[N+]([O-])c1ccc(-c2nc(-c3cccs3)c(-c3cccs3)[nH]2)cc1 | -102% | 7.9µM*[quencher] | 5.6µM* | ? | ?
CCOC(=O)NNc1ccc2nonc2c1[N+](=O)[O-] | 23%[10 µM] | -29% | 13µM* | ? | 6%[9.22 µM]
COc1cccc(COc2cc3ccccc3nc2C)c1 | -29% | -13% | ? | 2% | 1.8µM*
CCOC(=O)c1c(S(=O)(=O)N2CCC(C(=O)N3CCN(c4ccc(F)cc4)CC3)CC2)c(C)n(C)c1C | . | 8% | 2% | 7% | .
CC(=O)Oc1oc(-c2ccccc2)nc1C=Nc1ccc(N(C)C)cc1 | 9%[10 µM] | ? | 14µM* | -13% | 7%[9.22 µM]
CCCOC(=O)c1ccc(Oc2c(-c3ccc(OC)cc3O)n[nH]c2C)cc1 | 5%[0.074 µM] | 10µM*[quencher] | -6% | ? | -9%
O=S(=O)(NCc1ccc(F)cc1)c1ccc2[nH]c3c(c2c1)CCCC3 | . | 13µM*[quencher] | -5% | 10% | .
CO[C@@H]1COC(=O)CCC[C@@H](C)[C@H](OC)COC(=O)[C@H](Cc2ccccc2)NC(=O)C/C=C\[C@H]1C | ? | -6%[11.6 µM] | -1%[11.5 µM] | 1%[11.6 µM] | .
O=c1c(S(=O)(=O)c2ccccc2)cn(Cc2ccc(F)cc2)c2cc(N3CCCC3)c(F)cc12 | . | 9% | 7% | 1% | .
COc1ccccc1CNC(=O)c1c(N)n(CCCN2CCOCC2)c2nc3ccccc3nc12 | -112% | ? | 25µM* | -8% | 8%
SMILES | HTT cytoprotect | Tau fluor counter | Tau ThT inhib | Tau FP inhib | HTT aggregate
O=c1c(-c2cccs2)nc2cnc(N3CCNCC3)nc2n1C1CC1 | -84% | . | . | . | .
O=C(O)CCCc1ccc2ccccc2c1 | -2%[10 µM] | . | . | . | .
Cc1c(Cl)cccc1NC(=O)C[C@H]1Sc2ccccc2NC1=O | -3%[10 µM] | . | . | . | .
O=C(O)/C(Cc1ccc([N+](=O)[O-])cc1)=N/O | 5%[10 µM] | . | . | . | .
COc1ccc(CCn2c(O)cc3nn(-c4nc5ccccc5s4)c(=O)c-3c2C)cc1 | 10%[10 µM] | ? | 18µM* | -6% | 35%[9.22 µM]
Cc1ccc(C(=O)C(OC(=O)c2c(C)cc(=O)oc2C)c2ccccc2)cc1 (stereo not given) | -14% | -14% | -17% | -4% | ?
CN(C)c1cc(-c2cccc(NS(C)(=O)=O)c2)ncn1 | -164% | . | . | . | .
CC1Cc2ccccc2N1C(=O)CN(C)S(=O)(=O)c1cccc2cccnc12 (stereo not given) | -18% | -3% | -9% | 8% | 0.032µM*
O=C(CCNc1ccc(Cc2ccncc2)cc1)c1cccc([N+](=O)[O-])c1 | 2% | 16µM*[quencher] | ? | ? | -17%
O=c1c2ccccc2nc(/C=C/c2ccc(O)cc2)n1CCc1ccccc1 | . | ? | -3% | ? | 28%
Cc1cc(Nc2ccccc2)nc(-c2ccccc2O)n1 | -11%[0.074 µM] | 11µM*[quencher] | ? | 28µM* | ?
C/C(=N\NC(=O)c1cc(-c2cccc([N+](=O)[O-])c2)n[nH]1)c1ccccc1O | . | ? | 2µM* | -5% | ?
CC1CCN(S(=O)(=O)c2nnc(NC(=O)c3ccc(C(C)C)cc3)s2)CC1 | . | ? | 2.8µM* | ? | .
COc1ccc(NC(=O)CSc2nc3c(cc2C#N)CN(C)CC3)cc1 | -7%[10 µM] | -21% | ? | -2% | -12%
c1c2c(cc3sc(N4CCOCC4)nc13)OCO2 | -60% | -16% | ? | 0% | -6%
O=C(NCCNC(=O)c1cc(OCC(F)(F)F)ccc1OCC(F)(F)F)Nc1cccc(C(F)(F)F)c1 | -56% | ? | -19% | 10µM* | ?
CC(=O)OCC1=C(C(=O)O)N2C(=O)C(NC(=O)Cc3cccs3)C2SC1 (stereo not given) | -39% | -30% | 20µM* | ? | .
CC(C)c1ccc2oc(-c3cc(NC(=O)c4cccnc4)ccc3Cl)nc2c1 | . | ? | 2% | 7.9µM* | .
COc1ccc(/C=C2\SC(=S)N(CC(=O)N3CCN(C)CC3)C2=O)cc1 | 16%[10 µM] | ? | ? | 4% | -17%[9.22 µM]
Cc1ccc(C)c(-n2nnc(-c3nc(-c4ccccc4C)no3)c2C)c1 | . | -10% | 2% | -1% | .
Oc1c(C(O)(c2ccccc2)c2ccc3ccccc3c2O)ccc2ccccc12 | 16%[10 µM] | . | . | . | .
CCCCNC(=O)CCC(=O)Nc1ccc2nc(N3CCC(C)CC3)cc(C)c2c1 | -33% | -24% | -17% | 16% | 16%
